Records with an inconclusive call do not appear. Values without a mark were called inactive. The source made the active and inactive calls. Calls come from the whole dose curve; as a rule, active = well fitted activation curve with a large enough effect; inconclusive = small, poorly fitted or top-dose-only effect, or another doubt; inactive = no such curve, though single readings can be large or run the other way.
Potency is the fitted concentration of half-maximal effect.

The target of the assay is Rap guanine nucleotide exchange factor 3 (Homo sapiens) (UniProt O95398). The assay is described as follows: Counterscreen qHTS for agonist of cAMP-regulated guanine nucleotide exchange factor 3 (EPAC1) (AID 1645889). For activation: % of control where 0% means no effect. Note: nearly all actives have a fitted effect of over 40% in size. The following applies: EPAC1 Rap1B-BODIPY-GDP exchange, fluorescence; series mostly up to 154 µM; activation: at the top concentration. In outline: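 Rap1B-BODIPY-GDP 250 nM + GDP 50 uM; cpds 7-pt, final 9.74 nM–152 uM (activator mode) or from 7.32 nM upwards (inhibitor mode); RT; FI 480/540 nm at 5 and 30 min, then ± cAMP, reread.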
(The purpose of a counterscreen is to sort out artefacts and off-target activity.)
`Cn1cccc1/C=C1/C(=O)NC(=S)N(Cc2ccc(F)cc2)C1=O`: the activation was 10.8% [at 30.8 µM]. Consider `COc1ccc(N2C(=O)NC(=O)/C(=C/c3ccc([N+](=O)[O-])s3)C2=O)cc1`, for which the “activation” value was 23.4%. As for `Oc1c(Cl)cccc1Cc1cc(Cl)cc(Cl)c1O`, the “activation” value is -2.9%.

Consider `CCC(=NCCCO)c1c(O)n(-c2ccc(OC)cc2)c(=O)[nH]c1=O`, for which the activation is -4.42% [at 30.8 µM].

`COc1ccc(-n2c(O)c(/C=C/C=Nc3ccccc3)c(=O)[nH]c2=O)cc1`: the Potency is 35.5 µM (active). Regarding `Cc1ccc(C)c(Cn2c(C(=O)O)c(C=O)c3ccccc32)c1`, the activation was 9.64% [at 30.8 µM]. Still for that read-out and setting: next, `Cc1ccc(CN2CCCN(Cc3ccccc3C)S2(=O)=O)cc1`: 9.46%; `O=C1NC(=O)N(Cc2ccco2)C(=O)/C1=C/C=C/c1ccco1`: -8.64% [at 30.8 µM]. Same read-out and setting: then `Cc1cc(/C=C2/C(=O)NC(=O)N(Cc3ccco3)C2=O)c(C)n1-c1ccccc1O`, with 17.9% [at 30.8 µM].

`CCN1/C(=C/C=C/C2=[N+](CC)c3ccccc3C2(C)C)C(C)(C)c2ccccc21`: the Potency was 10 µM (active).

Consider `Cc1ccc(N2C(=O)NC(=O)/C(=C\C=C\c3ccco3)C2=O)cc1C`, for which the “activation” value was 15.5%. Turning to `CCN(CC)c1ccc(N=Cc2c(O)n(CCC3=CCCCC3)c(=O)[nH]c2=O)cc1`, the “activation” value was 11.9%. Regarding `CN1C(=O)/C(=C/c2cccn2-c2ccc3ccccc3c2)C(=O)NC1=S`, the “activation” value was 22.5%. With `O=Cc1c(C(=O)O)n(Cc2ccc(Cl)cc2)c2ccccc12`, the Potency is 15.8 µM (active). As for `COc1ccc(OCC(=O)N2CCN(CC3CC4C=CC3C4)CC2)cc1` (stereo not given), the activation is 5.29% [at 30.8 µM].

The values are drawn from PubChem BioAssay (NCATS).
